# Compound activity as filed in PubChem.
# KB-3-1 cytotox: qHTS assay for MDR1-selective chemotherapeutics: Primary screen using the parental adenocarcinoma cell KB-3-1 | KB-3-1 viability, CellTiter-Glo ATP luminescence, 72 h | Potency, µM (doses to about 46.1 µM), actives largely listed as cytotoxic | 1.4% of 400,000 active | AID 1347075, 2019; note: % is set by controls: 0 for no effect and ±100 for the full control effect; nearly all actives have a fitted effect of over 60% in size
#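 Screening of KB-3-1 cells (DMEM, 10% FBS, phenol-red free) ran from lowest to highest compound concentration; after 72 h at 37 °C viability was read luminescently and curves fitted.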
# SW480 rerep: A quantitative high throughput screen for small molecules that induce DNA re-replication in SW480 colon adenocarcinoma cells; SW480 DNA re-replication, Hoechst DNA content imaging, 48 h; Potency, µM (series often up to 46.1 µM), for inactives: top-dose re-replication activation, usual class: activators; 1.8% of 340,000 active; AID 624297, 2012; note: % of control where 0% means no effect; nearly all actives have a fitted effect of over 55% in size
#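 Cells (250 per well) received 23 nL compound or DMSO by pin tool and were kept 48 hr at 37 C, 5% CO2. Nuclei were then stained with Hoechst for 40 min and scanned for DNA content.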
# HT1080NT lethal: qHTS for induction of synthetic lethality in tumor cells producing 2HG: qHTS for the HT-1080-NT fibrosarcoma cell line; HT-1080-NT fibrosarcoma viability, CellTiter-Glo ATP luminescence, 48 h; Potency, µM (highest dose often 46.1 µM), without a hit: at the highest dose activity, negative = less viability, usual class: cytotoxic; 1.6% of 360,000 active; AID 686970, 2013;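 note: NT is the 2HG producing partner of a matched IDH1 knockdown line; 0% = DMSO-treated cells and -100% = media-only wells without cells; nearly all actives have a fitted effect of over 55% in size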
#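 A 48-hour cytotoxicity screen used HT-1080-NT cells plated 2 hours before compound delivery. ATP-based CellTiter-Glo luminescence measured viability, normalized to DMSO and no-cell controls.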
# MCF10A rerep: A quantitative high throughput screen for small molecules that induce DNA re-replication in MCF 10a normal breast cells | AID 624296, 2012 | Potency, µM (doses to about 46.1 µM), without a hit: at the top dose activity, positive = re-replication, most hits filed as activators | 2.9% of 350,000 active | MCF 10A DNA re-replication, Hoechst nuclear intensity, 48 h; note: % of control where 0% means no effect; nearly all actives have a fitted effect of over 50% in size
# KB-V1 MDR tox: qHTS assay for MDR1-selective chemotherapeutics: Primary screen using the drug-selected MDR subline cells KB-V1 | Potency, µM (series often up to 46.1 µM), actives largely listed as cytotoxic | KB-V1 MDR cells viability, CellTiter-Glo, 72 h | 3.4% of 400,000 active | AID 1347076, 2019; note: % is set by controls: 0 for no effect and ±100 for the full control effect; nearly all actives have a fitted effect of over 60% in size
#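 Readout: CellTiter-Glo luminescence, 10 min after addition. Cells: KB-V1 MDR subline, 72 h at 37 degrees C with compound. Analysis: corrected, normalized data fitted to concentration-effect curves.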
# HT1080 IDH1KD tx: qHTS for induction of synthetic lethality in tumor cells producing 2HG: qHTS for the HT-1080-IDH1KD cell line. HT-1080 IDH1 knockdown viability, ATP luminescence, 48 h. Potency, µM (top dose mostly 46.1 µM), without a hit: top-dose activity, negative = toxicity, most hits filed as cytotoxic. 2% of 360,000 active;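 note: 0% = DMSO wells and -100% = cell-free medium wells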
#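 Luminescent ATP read-out (CellTiter-Glo, 10 min at room temperature) after 48 h compound exposure at 37 °C gave viability of IDH1-knockdown HT-1080 cells. Activity was normalised to DMSO and cell-free wells, then fitted as concentration-response curves.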
# * hit, by the source's call; i = inactive; u = inconclusive; x = no result given; ! = not active in a repeat; [ ] = dose if it differs, or a comment. Compounds with a hit are over-represented: about 8% of the library has one in this group of screens. Calls come from the whole dose curve; as a rule, active = well fitted curve in the direction sought with a large enough effect; inconclusive = small, poorly fitted or top-dose-only effect, or another doubt; inactive = no such curve, though single readings can be large; an effect the other way counts as inactive or inconclusive. Potency is the fitted concentration of half-maximal effect.
SMILES,KB-3-1 cytotox,SW480 rerep,HT1080NT lethal,MCF10A rerep,KB-V1 MDR tox,HT1080 IDH1KD tx
COc1ccc(-c2c(C)nn3c(N4CCCCCC4)cc(C)nc23)cc1OC,18.4µM*,2.3%,u,u,u,u
COc1cc(/C=C/C(=O)OCC(=O)NCc2ccc(F)cc2)ccc1O,u,8.2µM*,u,14.6µM*,16.4µM*,u
CCCCN1C2=NCCCN2c2cc(C)c(C)cc21,i,-2.0%,-11.5%,0.1%,u,3.0%[9.24 µM]
O=C(N/N=C/c1cccc(Oc2ccccc2)c1)c1cccc(O)c1,u,u,u,u,i,20.6µM*
C/C(=N\NC(=O)c1ccc(N2CCCC2=O)cc1)c1ccc(O)cc1O,u,9.2µM*,-24.8%,7.8%,i,u
COc1ccc(C)cc1-n1c(SCC(=O)Nc2cc(C)on2)nc2ccccc2c1=O,u,0.7%,-27.5%,3.0%,18.4µM*,-27.3%
Cc1ccc2c(=O)cc(C(=O)Nc3ccc(S(=O)(=O)N4CCCCCC4)cc3)oc2c1,i,x,x,x,i,x
CCOC(=O)c1c(C)[nH]c(C)c1S(=O)(=O)NCC(=O)Nc1ccc(C)c(N(C)C)c1,i,x,x,x,u,x
Cc1ccc(-c2[nH]c3ccccc3c2C(C[N+](=O)[O-])c2ccco2)cc1 (centres undefined),i,u,16.4µM*,18.4µM*,20.6µM*,u
COc1ccc(C(=O)Nc2ccc(-c3ccc(NC(=O)c4ccc(OC)cc4)c(OC)c3)cc2OC)cc1,i,-124.3%,-3.0%,2.31µM*,i,-4.2%
Cc1ccc(NC(=O)C(=O)NCCCN2CCOCC2)cc1C,i,x,x,x,i,x
COc1ccc(NC(=O)c2nnn(Cc3ccccc3C)c2N)c(OC)c1,u,x,x,x,i,x
COc1ccccc1N1CCN(C(=O)c2c(-c3ccccc3)noc2C)CC1,4.61µM*,u,u,11.2µM*,u,14.6µM*
CCOC(=O)c1c(S(=O)(=O)N2CCCC(C(=O)Nc3cccc(CC)c3)C2)c(C)n(CC)c1C (centres undefined),i,x,x,x,i,x
CC(C)(C)c1ccc(CSc2nnc(-c3ccccn3)n2Cc2ccco2)cc1,u,u,u,16.4µM*,i,u
COc1cc(NC(=O)Cn2ncc3c([nH]c4ccc(C)cc43)c2=O)cc(OC)c1OC,i,x,x,x,i,x
COc1ccc(C(=O)N2CCN(C(=O)COc3ccccc3)CC2)cc1OC,i,x,x,x,i,x
CCn1c(CC(=O)Nc2cccc(Cl)c2Cl)nnc1SCCOc1ccc(OC)cc1,i,-9.0%,12.4%,4.4%,20.6µM*,0.9%
COc1ccc(-n2cnnc2SCC(=O)Nc2cccc(S(=O)(=O)N3CCCCC3)c2)cc1,i,10.9%,3.3%,15.0%,14.6µM*,1.1%
CNc1ccc(/C=C2\C=Cc3ccccc32)cc1OC,u,x,x,x,i,x
COc1ccc(Br)cc1Cn1nnc(C(=O)Nc2cccc(SC)c2)c1N,i,x,x,x,i,x
CCSC1=NC2(CCN(C(=O)NC3CCCCC3)CC2)N=C1c1ccc(C)c(C)c1,u,x,x,x,i,x
Cc1cc2nc(-c3ccc[nH]c3=O)n(Cc3ccc(F)cc3)c2cc1C,i,9.9%,-4.1%,3.5%,i,-10.9%
Cc1c(I)c(=O)n(-c2ccccc2)n1C,x,-7.5%,x,-1.3%,x,x
COc1ccc(C(=O)Nc2ccccc2C(=O)N/N=C/c2cccc3ccccc23)cc1,u,13.5%,18.4µM*,5.7%,u,18.4µM*
SMILES,KB-3-1 cytotox,SW480 rerep,HT1080NT lethal,MCF10A rerep,KB-V1 MDR tox,HT1080 IDH1KD tx
Cc1cccc(Cn2c(Sc3nc(C)cs3)nc3c2c(=O)[nH]c(=O)n3C)c1,i,-8.3%,-0.6%,0.3%,4.11µM*,2.5%
O=C(NC1CCCc2ccccc21)C1CCN(c2nnc(-n3cccc3)s2)CC1 (centres undefined),i,-1.0%,-5.9%,16.4µM*,u,-13.6%
Cc1cccc(CNC(=O)c2ccc(NC(=O)N3CC(C)Sc4ccccc43)cc2)c1 (centres undefined),i,x,x,x,i,x
CCCCCC(=O)N/N=C(\C)c1ccccn1,u,10.5%,1.3%,16.9%,5.17µM*,-24.3%
COc1cc2ncnc(Nc3ccc(F)c(Cl)c3)c2cc1OCCCN1CCOCC1,x,14.7%,x,29.9µM*,x,x
CC(CC(=O)Nc1ccc2c(c1)c(=O)n(C)n2-c1ccccc1)c1ccccc1 (centres undefined),4.61µM*,x,3.66µM*,x,10.3µM*,2.91µM*
Cc1cccc2cc(C(c3nnnn3Cc3ccccc3)N3CCCc4ccccc43)c(=O)[nH]c12 (centres undefined),i,4.61µM*,-0.2%,5.17µM*,i,-1.4%
CCOC(=O)c1[nH]c(C)c(CCC(=O)NCc2ccc(N(C)C)cc2)c1C,i,x,x,x,i,x
COC(=O)CC1=NN(c2ccccc2)C(=O)/C1=C\c1ccc(OC)cc1,i,16.1%,15.1%,18.3%,i,19.6%
Cc1ccc(Nc2nc(-c3ccccc3)nc3ccccc23)cc1,i,x,x,x,u,x
CC(CC(=O)Nc1ccc(Cl)c([N+](=O)[O-])c1)c1ccccc1 (centres undefined),u,u,u,u,i,u
O=C1CCN(Cc2ccccc2)CCN1[C@H](CSc1ccccc1)Cc1ccccc1,u,-3.4%,-6.9%,3.6%,14.6µM*!,-12.7%
O=C(O)c1cc(NC(=O)c2ccc(Cl)c([N+](=O)[O-])c2)cc(C(=O)O)c1,i,-8.7%,24.5%,u,i,24.4%
COc1ccc(OCc2cc(C(=O)NCCc3ccccc3)no2)c(Cl)c1,u,20.6µM*,u,18.4µM*,u,16.4µM*
O=C(CCCC(=O)Nc1cccc(Br)c1)N/N=C/c1cc([N+](=O)[O-])ccc1O,u,u,-26.5%,-2.5%,i,u
O=C(NCCCc1nc2ccccc2n1CCCOc1ccccc1)C1CCCCC1,i,x,x,x,u,x
Cc1ccc(-n2c(=O)c(C#N)cc3c(=O)n4ccccc4nc32)cc1,i,2.06µM*,15.1%,u,i,18.3%
